Experimental findings from PubChem BioAssay AID926 (National Center for Advancing Translational Sciences (NCATS), 2007) are described below.

“And” between values parts separate entries of the source, which are not always exact repeats. Equal values may be shown once. Screen size: about 73,000 compounds; about 350 (0.48%) were called active. Inconclusive results (about 17%) are left out. Calls follow the shape of the dose curve; as a rule, active = well fitted activation curve with a large enough effect in the main read-out, with a control signal flat (not every such curve was filed as active); inconclusive = small, poorly fitted or top-dose-only effect, or a change in a side signal; inactive = no such curve, though single readings can be large or run the other way; reference of the percent scale not stated here. Many of the other results were omitted from the sample, so actives are more common in it than they were.

The nature of test [1]: qHTS Assay for Agonists of the Thyroid Stimulating Hormone Receptor.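 Also: the control signal comes from parental cells without the receptor.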 The following applies: HEK293-CNG-TSHR cells, membrane potential dye, cAMP; measured here: parental cells max response. The essentials:
(§1)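 HEK 293 cells stably expressing TSHR and a cAMP-gated CNG channel; parental CNG-only cells as counterscreen. Cells preloaded 60 min with membrane potential dye plus 100 uM RO 20-1724, then compound 30 min; fluorescence read at 590 nm.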
On the technique in general: qHTS replaces the single test concentration by a dilution series.

Test [2] has as its target Thyrotropin receptor (Homo sapiens) (UniProt P16473). The test is described as above. As to conditions: HEK293-CNG-TSHR cells (CNG channel as cAMP sensor), membrane potential dye, cAMP; series mostly up to 57.1 µM. In short, it runs like this: as §1
Potency is read from the fitted curve at half-maximal effect.

Thyrotropin receptor (Homo sapiens), sequence (P16473 whole entry, looked up): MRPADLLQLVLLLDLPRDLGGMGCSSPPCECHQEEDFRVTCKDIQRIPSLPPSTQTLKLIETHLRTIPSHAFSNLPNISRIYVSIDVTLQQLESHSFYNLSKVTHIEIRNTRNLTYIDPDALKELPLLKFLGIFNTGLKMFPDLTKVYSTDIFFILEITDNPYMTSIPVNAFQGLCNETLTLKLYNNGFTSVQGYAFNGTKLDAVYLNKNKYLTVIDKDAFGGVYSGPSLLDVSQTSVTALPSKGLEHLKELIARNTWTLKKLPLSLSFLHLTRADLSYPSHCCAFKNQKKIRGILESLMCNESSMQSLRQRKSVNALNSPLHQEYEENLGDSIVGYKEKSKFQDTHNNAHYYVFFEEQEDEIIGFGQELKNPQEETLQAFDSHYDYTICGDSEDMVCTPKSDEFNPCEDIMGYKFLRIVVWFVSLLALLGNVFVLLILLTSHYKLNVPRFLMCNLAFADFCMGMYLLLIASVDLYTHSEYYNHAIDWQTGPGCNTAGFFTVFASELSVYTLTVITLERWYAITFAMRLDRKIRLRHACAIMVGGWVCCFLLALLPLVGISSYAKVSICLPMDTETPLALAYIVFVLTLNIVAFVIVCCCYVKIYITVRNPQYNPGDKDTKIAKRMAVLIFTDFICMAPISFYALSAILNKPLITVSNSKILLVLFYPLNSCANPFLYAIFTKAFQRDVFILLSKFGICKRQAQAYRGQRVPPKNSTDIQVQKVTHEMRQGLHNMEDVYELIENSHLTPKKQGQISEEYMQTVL

For `O=C(COc1cccc(-n2cnnn2)c1)NCCC1=CCCCC1`, the activation in test [1] was -0.416%. Also, the Potency result in test [2] is “inactive”.
`CCn1cc(NC(=O)Nc2ccc(OC)c(OC)c2)c(C(N)=O)n1`: the activation in test [1] worked out at 0.163%. The Potency result in test [2] is “inactive”.
`O=C1C[C@@H](O)[C@@H](O)[C@H]2[C@@H]3C(=O)N(Cc4ccc5c(c4)OCO5)C(=O)[C@@H]3CC[C@H]12`: the activation in test [1] is 0.478% and -2.17%; in test [2] it was 1.51% [at 11.4 µM] (inactive) and -4.05% [at 11.4 µM] (inactive).
Consider `Cc1cc(N=CC2=C(O)CCCC2=O)no1`, for which the activation in test [1] came out at 5.56%. In addition, in test [2], the Potency result is “inactive”.
As to `C#CCC(C(=O)OC)(C(=O)OC)C(C[N+](=O)[O-])c1ccccc1` (centres undefined), the activation is -0.955% in test [1] and 7.7% [at 11.4 µM] (inactive) in test [2].
With `CC(C)c1ccc2c([Si](C)(C)C)c3c(nc2c1)-c1cccc(=O)n1C3`, in test [1], the activation was found to be 2.88%. The Potency entry in test [2] is “inactive”.
Turning to `COc1ccc2c(c1)C=CC1(O2)N(CCO)c2ccccc2C1(C)C` (centres undefined), in test [1], the activation was found to be 16.4%. In addition, the Potency in test [2] is 15.8 µM (active).
For the molecule `CCCCCCn1c(SCC(=O)c2ccccc2)nc2c1c(=O)[nH]c(=O)n2C`, the results for the activation in test [1] and in test [2] were -2.08% and 3.88% [at 11.4 µM] (inactive), respectively.
`CCOC(=O)c1cnc2sccn2c1=O`: the activation in test [1] worked out at 5.11%. For the same molecule, the Potency entry in test [2] is “inactive”.
As for `C[C@@H]1O[C@@H](O[C@@H]2[C@@H](O)[C@H](OCCc3ccc(O)c(O)c3)O[C@H](CO[C@@H]3O[C@H](CO)[C@@H](O)[C@H](O)[C@H]3O)[C@H]2OC(=O)/C=C/c2ccc(O)c(O)c2)[C@H](O)[C@H](O)[C@H]1O`, the activation in test [1] stood at 23.7%. The Potency result in test [2] was “inactive”.
Consider `C=CCn1cnc2scc(-c3ccccc3)c2c1=O`, for which the activation in test [1] was -2.42%. Further, the Potency entry in test [2] is “inactive”.
With `O=C(Cl)c1ccc([N+](=O)[O-])cc1`, in test [1], the activation was -6.7%. For the same molecule, in test [2], the Potency entry was “inactive”.
As to `CN1CCN(c2ncc3nc(-c4ccc(Cl)cc4)c(=O)n(-c4ccccc4)c3n2)CC1`, the activation in test [1] was found to be -23%. For the same molecule, the Potency result in test [2] is “inactive”.
For `COc1ccc(S(=O)(=O)Nc2ccc(S(=O)(=O)N3CCCCC3)cc2)cc1OC` the same measures were -4.42% and “inactive”.
For the molecule `COC(=O)c1cn(-c2ccccc2)nc1-c1cccnc1`, the activation in test [1] worked out at 9.42%. Also, the Potency result in test [2] was “inactive”.
As for `Cc1ccc2c(c1)sc1ncc(NC(=O)c3ccccc3)c(=O)n12`, the activation in test [1] is 11.7%. Also, in test [2], the Potency entry was “inactive”.
Turning to `COc1ccc2oc(=O)c(C(=O)N3CCCc4ccccc43)cc2c1`, the activation in test [1] was -9.12%. For the same molecule, in test [2], the Potency result was “inactive”.
Regarding `CN1CCC(CNC(=O)c2ccc(-n3c(=O)c(=O)[nH]c4ccccc43)cc2)CC1`, the activation in test [1] was -0.798%. In test [2], the Potency entry was “inactive”.
`CC(=O)N1[C@H](C)C=C[C@]1(Cc1ccccc1)C(=O)NCc1ccccn1`: the activation in test [1] came out at 7.85%. Also, the Potency result in test [2] was “inactive”.
The corresponding values for `Cn1c(=O)[nH]c(=O)c2c1nc(NCCCn1ccnc1)n2Cc1cccc(Br)c1` are 20.4% and 20 µM (active).
As to `Cc1ccc2oc(=O)ccc2c1`, the activation in test [1] came out at 1.36%. Moreover, the Potency entry in test [2] is “inactive”.
On to `COc1ccc(-c2nnc(SC(=O)N3c4ccccc4Sc4ccccc43)o2)cc1`, for which the results for the activation in test [1] and in test [2] were -13.7% and -19.2% [at 11.4 µM] (inactive), respectively.
Turning to `COC(=O)C1(C)C=CCN1C(=O)c1ccccc1` (centres undefined), in test [1], the activation is 22%. Also, the Potency entry in test [2] is “inactive”.
Consider `Fc1ccc(-c2nnc3sc(-c4ccc5c(c4)OCO5)nn23)cc1`, for which the activation in test [1] was found to be 23.4%. Further, the Potency result in test [2] was “inactive”.
Consider `CCc1cc(=O)oc2cc(OCC(=O)N3CCCc4ccccc43)ccc12`, for which the activation in test [1] worked out at -4.75%. The Potency in test [2] is 25.1 µM (active).
For `COc1ccc(OC)c(NC(=O)CC(Cc2ccccc2OC)C(=O)O)c1` (centres undefined) the same measures were 9.66% and “inactive”.
Consider `CC(C)(C)c1ccc(C(=O)NCCC(=O)NCc2ccco2)cc1`, for which the activation in test [1] was -0.34%. Further, in test [2], the Potency result is “inactive”.
As to `COC(=O)[C@@H]1CC[C@H](C)[C@@H](c2ccc(C)cc2)N1C(=O)c1ccc(/C=N\OC[C@@H](O)COCc2ccco2)cc1`, the activation in test [1] is 44.4%; in test [2], 16.9% [at 11.4 µM] (inactive).
Take `Cc1cc(NS(=O)(=O)c2ccccc2)no1`: the activation in test [1] was 1.38%. In addition, the Potency entry in test [2] was “inactive”.
For the molecule `C=CCOC(=O)C(C(C)=O)C(NC(=O)OC)c1ccccc1` (centres undefined), the results for the activation in test [1] and in test [2] were 4.24% and -0.17% [at 11.4 µM] (inactive), respectively.
Turning to `O=C(O)c1cc(S(=O)(=O)N2CCCCCC2)c(Cl)cc1Cl`, the activation in test [1] was 9.56%; in test [2] it was 12.9% [at 11.4 µM] (inactive).
Take `C[C@@H]1/C=C\CC(=O)OC[C@H]2O[C@@H](C=C[C@@H]2O)[C@H](C)/C=C\CC(=O)OC[C@H]2O[C@H]1C=C[C@@H]2O`: the activation is -6.65% in test [1] and -3.42% [at 11.4 µM] (inactive) in test [2].
In the case of `COc1ccc(/C=C/NC(=O)Cc2ccc(OC)c(OC)c2)cc1`, the activation in test [1] was 28.5% and 7.24%; in test [2], 10.9% [at 11.4 µM] (inactive) and -1.69% [at 11.4 µM] (inactive).
With `Cc1occc1C(=O)N1CCCc2ccccc21`, the activation in test [1] is 23.6%. Moreover, the Potency entry in test [2] was “inactive”.
`CO[C@@H]1COC(=O)[C@H](Cc2ccccc2)NC(=O)C/C=C\[C@@H](C)[C@H](OC)COC(=O)[C@@H](C)NC(=O)C/C=C\[C@H]1C`: the activation in test [1] was 8.45% and -4.16%; in test [2] it was -6.09% [at 11.4 µM] (inactive) and -4.32% [at 11.4 µM] (inactive).
Take `O=C(CSc1nc2c(cnn2-c2ccc(F)cc2)c(=O)[nH]1)N1CCCCCC1`: the activation in test [1] turned out to be 1.57%. Moreover, the Potency result in test [2] is “inactive”.
In the case of `Cc1ccc(CCn2c3c(c4ccccc42)CN(C)CC3)cn1`, the activation in test [1] was found to be 19.4%. Moreover, the Potency entry in test [2] was “inactive”.
Regarding `Cc1ccc(C(=O)CS(C)(=O)=O)cc1`, the activation in test [1] was found to be 1.73%. Moreover, in test [2], the Potency entry is “inactive”.
Turning to `Cc1ccc2nc(CC(=O)c3ccc4ccccc4c3)c(=O)[nH]c2c1`, the results for the activation in test [1] and in test [2] were 22.3% and 4.8% [at 11.4 µM] (inactive), respectively.
In the case of `CO[C@@H]1COC(=O)C/C=C\[C@H](C)[C@@H](NS(=O)(=O)c2ccc(C)cc2)COC(=O)C/C=C\[C@@H]1C`, the activation in test [1] is 2.07% and 4.9%; in test [2], -0.576% [at 11.4 µM] (inactive) and -0.527% [at 11.4 µM] (inactive).
For the molecule `CC(c1ccccc1)n1c(NCCCn2ccnc2)nc2c1c(=O)[nH]c(=O)n2C` (centres undefined), the activation in test [1] is 2.43%. The Potency result in test [2] was “inactive”.
On to `O=C(O)CS(=O)c1ccc2c3c(cccc13)C(=O)c1ccccc1-2` (centres undefined), for which the activation in test [1] is -9.79%; in test [2], -5.26% [at 11.4 µM] (inactive).
For `COc1cccc(-c2nnc(N(C)C(=O)c3ccno3)s2)c1` the same measures were 11% and -1% [at 11.4 µM] (inactive).
Consider `COc1ccc(-c2n[nH]c(C)c2-c2ccc(OC)c(OC)c2)c(O)c1`, for which the activation in test [1] came to 11.3%. Besides, in test [2], the Potency is 5.01 µM (active).
As to `COc1cc(Cl)c(S(=O)(=O)n2cnc(C)c2)cc1Cl`, the activation is 12.1% in test [1] and 13.5% [at 11.4 µM] (inactive) in test [2].
Take `CC(Cc1ccccc1)C(=O)N(C)Cc1ccccc1` (centres undefined): the activation in test [1] is 16.5%. In test [2], the Potency entry is “inactive”.
Regarding `CCOC(=O)c1cccc(NC(=O)C2CCCN(S(=O)(=O)c3cnc[nH]3)C2)c1` (centres undefined), the activation in test [1] was 5.88%. For the same molecule, the Potency result in test [2] is “inactive”.
With `CN(C)C(=O)c1ccc(-c2cncnc2Nc2ccccc2)cc1`, the activation in test [1] is -2.37%. Also, the Potency result in test [2] was “inactive”.
The corresponding values for `c1ccc(-c2nnc3n2NC(c2ccc4c(c2)OCO4)S3)cc1` (centres undefined) are 27.8% and 25.1 µM (active).
For `CCc1ccc(-c2nnn(Cc3nn[nH]n3)n2)cc1`, in test [1], the activation is 16%. The Potency entry in test [2] is “inactive”.
As for `O=C(Cl)c1ccccc1[N+](=O)[O-]`, in test [1], the activation turned out to be 27%. In addition, the Potency entry in test [2] is “inactive”.
On to `CCC1C(C#N)=C(SC)NC2=C1C(=O)CC(C)(C)C2` (centres undefined), for which the activation in test [1] is 9.37%; in test [2], 4.61% [at 11.4 µM] (inactive).
